As a reminder, the inhibition is the relative decrease from the control value, in per cent.

Screen size: about 360,000 compounds; about 1,500 (0.42%) were called active. The entries come from a sample that favours actives as a whole. A number with no mark means an inactive call. No stated cut-off is given here; in the data, active means inhibition above about 8.5%; inactive means the rest.

For the experiment, the system named is HIV-1 gp120 / PG9 antibody interaction. Nature of the experiment: small molecules engaging PG9 antibody – biochemical, TR-FRET, primary screen (AID 624416). The conditions noted are these: TR-FRET gp120-PG9 antibody binding; at 6.7 µM; hits give high values.
With `Nc1[nH]c(C(=O)c2ccc(Br)cc2)c(-c2ccc3c(c2)OCO3)c1C(=O)NCCc1c[nH]c2ccccc12`, the inhibition is 0.87%.

As for `CC1(C)Cc2ccccc2-c2[nH]c(=S)[nH]c(=O)c21`, the inhibition was 35% (active).

In the case of `COCCCNC(=O)C[C@H]1C[C@@]2(C(=O)OC)C(=C[C@H](C(C)(C)C)O[C@@H]2C)N(Cc2ccc3c(c2)OCO3)C1=O`, the inhibition is 0.35%.

With `COCCCNc1nc2c(-c3cccc(C)c3)nnn2c2ccc(Cl)cc12`, the inhibition is 10.3% (active).

`CCCN1C(=O)c2[nH]nc(-c3ccccc3)c2C1c1ccccc1` (stereo not given): the inhibition was -1.03%.

With `Cc1csc(SCC(=O)Nc2ccc(C)c(S(=O)(=O)N(C)C)c2)n1`, the inhibition is -0.14%.

For `O=S1(=O)c2c(cccc2N2CCCC2)O[C@H](COCc2ccccc2)CN1C1CC1`, the inhibition is -1.25%.

As to `COC(=O)c1c(-c2ccc(OC)cc2)c2c(c3c4ccccc4n(S(=O)(=O)c4ccc(C)cc4)c13)C(=O)N(C)C2`, the inhibition was 0.17%.

`COc1ccccc1C(=O)N1O[C@]23C=C[C@]14C[C@@H](O)CC[C@]4(C)C2CC[C@]1(C)[C@@H]([C@H](C)/C=C/[C@H](C)C(C)C)CC[C@H]13` (stereo not given in full): the inhibition is 0.64%.

As for `CC(=NNC(N)=O)c1ccc(Cl)c(-n2cccc2)c1`, the inhibition was 0.53%.

As to `CC(=O)Nc1ccc(S(=O)(=O)N2CCN(S(=O)(=O)c3cccs3)CC2)cc1`, the inhibition was 1.11%.

On to `CCCCNC(=O)CSc1nccn1Cc1ccccc1`, for which the inhibition is 2.29%.

For `CC(=O)c1sc(NC(=O)CCCOc2ccccc2C)nc1C`, the inhibition is 12% (active).

Turning to `COc1cccc(-n2c(SCC(=O)NC3CCCCC3)nc3n[nH]c(C)c3c2=N)c1`, the inhibition is 0.99%.

`CC(C)CNc1cccc2c1S(=O)(=O)N[C@H](C)CO2`: the inhibition was -0.69%.

As to `COc1ccc(-n2nnnc2-c2nc3ccccc3s2)cc1`, the inhibition was 14.4% (active).

In the case of `O=C(CN1CCCSc2ccccc21)N1CCN(S(=O)(=O)c2cccc(F)c2)CC1`, the inhibition is -0.88%.

With `O=C(C1=C(O)C(=O)N(Cc2ccccc2)C1c1cccnc1)c1ccco1` (stereo not given), the inhibition is 7.52%.

As to `CCOc1cc(NC(=O)c2ccccc2C(=O)O)c(OCC)cc1NC(=O)c1ccccc1F`, the inhibition was -7.45%.

On to `O=C(NCc1cccnc1)c1cccnc1Sc1ccc(Cl)cc1`, for which the inhibition was 0.54%.

As to `O=C(NCCc1ccccn1)c1ccc(COc2ccccc2)o1`, the inhibition was -2%.

Regarding `Cc1ccc2nc(CN(C)C(=O)[C@@H](Cc3ccccc3)NC(=O)[C@H]3O[C@@H](n4ccc(=O)[nH]c4=O)[C@H](O)[C@@H]3O)[nH]c2c1`, the inhibition was -1.8%.

Consider `Nc1nc2c(ncn2[C@@H]2O[C@H](C(=O)N[C@@H](Cc3ccccc3)C(=O)NCc3ccccc3)[C@@H](O)[C@H]2O)c(=O)[nH]1`, for which the inhibition is 0.08%.

As for `Cc1cc(C#N)c(SCC(N)=O)nc1-c1ccc(F)cc1`, the inhibition was -0.54%.

Turning to `O=C(COC(=O)c1ccc2c(c1)OCCO2)NCc1ccccc1Cl`, the inhibition is 9.13% (active).

`O=S1(=O)c2ccc(Br)cc2-n2nncc2CN1Cc1cccc(Cl)c1`: the inhibition was 1.6%.

On to `S=c1ccc2ccccc2[nH]1`, for which the inhibition was 1.87%.

For `Cc1nnc(SCC(=O)NCc2cccs2)[nH]c1=O`, the inhibition is 1.17%.

Regarding `CCN(CC)S(=O)(=O)c1cc(C(=O)Nc2ccccn2)ccc1C`, the inhibition was -1.5%.

Turning to `NNc1nc2c(Cl)cccc2s1`, the inhibition was -3.22%.

As to `COc1cccc(CNC(=O)c2cccnc2Sc2ccc(Cl)cc2)c1`, the inhibition is 14.9% (active).

In the case of `Cc1c(-c2ccccc2)nc(N)c(C#N)c1-c1cccs1`, the inhibition is 12.2% (active).

Regarding `CN1C(=O)C2CC(O)C(SC3CC4C(=O)N(C)C(=O)C4CC3O)CC2C1=O` (stereo not given), the inhibition was 0.46%.

As to `COC(=O)[C@]12C[C@H](CC(=O)NCc3ccccc3)C(=O)N(CCC3=CCCCC3)C1=C[C@H](C(C)(C)C)O[C@@H]2C`, the inhibition was -0.45%.

On to `O=C(O)c1ccccc1-c1ccccc1C(=O)Nc1nccs1`, for which the inhibition is 1.5%.

As for `COC(=O)C1=C(C)N(Cc2ccccc2C(F)(F)F)C(=NCC2CC2)NC1c1cccc(Cl)c1` (stereo not given), the inhibition is -1.5%.

`O=C(Oc1ccccc1)Oc1ccc2c(c1)oc(=O)c1ccccc12`: the inhibition was 28.2% (active).

Turning to `O=C(NCc1ccccc1)[C@@H]1CCCN1C(=O)[C@H]1CCCN1C(=O)c1cccc(Cl)c1`, the inhibition was -0.83%.

As to `Cn1c(SCC(=O)Nc2ccc(Br)cc2F)nnc1-c1ccco1`, the inhibition was 2.43%.

In the case of `CC(=O)C1=C(C)N(Cc2ccccc2)C(=S)NC1c1cccc(Br)c1` (stereo not given), the inhibition was -1.42%.

Turning to `CCOC(=O)c1cccc(NC(=O)CCn2nnc3ccccc32)c1`, the inhibition is 1.35%.

As to `CC(C)N(c1ccccc1)c1ncnc(NCCC(=O)O)c1[N+](=O)[O-]`, the inhibition is -1.67%.

For `C=CCOc1cccc(C2C(C(=O)c3ccc(C)o3)=C(O)C(=O)N2c2nnc(C)s2)c1` (stereo not given), the inhibition is 2.85%.

On to `C=CCn1c(SCC(=O)Nc2ccc(NC(C)=O)cc2)nc2sc(C)c(C)c2c1=O`, for which the inhibition was 1.19%.

With `COCCNC(=S)N(C)[C@H]1C[C@H]2c3[nH]c4ccccc4c3CCN2C[C@H]1[C@H](C)O`, the inhibition is -0.82%.

`CCOc1ccc(C2/C(=C(/O)c3ccc4c(c3)CC(C)O4)C(=O)C(=O)N2CCCn2ccnc2)cc1` (stereo not given): the inhibition is 1.05%.

Regarding `C=CCOc1cccc(C2C(C(=O)c3ccc(C)o3)=C(O)C(=O)N2CCN2CCOCC2)c1` (stereo not given), the inhibition is 2.96%.

As for `CN1CCCCC(NC(=O)C(C)(C)C)C1=O` (stereo not given), the inhibition is -1.72%.

On to `NS(=O)(=O)c1ccc2nc(NC(=O)CS(=O)(=O)c3ccc(F)cc3)sc2c1`, for which the inhibition was -0.8%.

For `COC(=O)C1=C(C)N(Cc2ccccc2C(F)(F)F)C(=NCc2ccc(C(F)(F)F)cc2)NC1c1ccc(F)cc1` (stereo not given), the inhibition is -2.66%.
